Results on 98 compounds are retold here after PubChem BioAssay AID485314 (National Center for Advancing Translational Sciences (NCATS), 2010).

The whole screen tested about 340,000 compounds, of which about 4,500 (1.3%) were called active. Entries that show only a call come without a potency. Roughly 5% stayed inconclusive and do not appear here. Calls come from the whole dose curve; as a rule, active = well fitted inhibition curve with a large enough effect; inconclusive = small, poorly fitted or top-dose-only effect, or another doubt; inactive = no such curve, though single readings can be large or run the other way. For the sample, actives were picked, then their nearest neighbours and some compounds at random.
Potency is the fitted concentration of half-maximal effect.

The experiment concerns the target DNA polymerase beta (Homo sapiens) (UniProt P06746). In words: qHTS Assay for Inhibitors of DNA Polymerase Beta. The conditions noted are these: Pol beta primer extension/strand displacement, fluorescence kinetic; series mostly up to 114 µM. In outline: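 Pol beta (10 nM) and compounds were preincubated 15 min at room temperature, then 50 nM substrate (final) started primer extension/strand displacement. Reads were taken at 0 and 10 min; concentration-response data were fitted to a four-parameter Hill equation.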
On the technique in general: qHTS replaces the single test concentration by a dilution series.
Turning to `Cc1ccc(Nc2ccc3cc(S(=O)(=O)N4CCCCC4)ccc3n2)cc1F`, the Potency result is “inactive”. In the case of `O=c1c2ccccc2c(-c2ccc(Br)cc2)nn1Cc1ccccc1`, the Potency entry was “inactive”.

Turning to `Cc1ccc(C(=O)NNC(=O)c2cccs2)cc1`, the Potency result is “inactive”. In the case of `Cc1ccc2nc(/C(C#N)=C/c3ccc(-c4ccc(C(=O)OC(C)C)cc4)o3)[nH]c2c1` it was 28.2 µM (active); in that of `Cn1nc(-c2ccccc2)c(-c2ccccc2)c(C(=O)Nc2ccc(S(N)(=O)=O)cc2)c1=O`, “inactive”; in that of `CCn1c2c(c(=O)n3ncc(C(=O)N4CCN(c5ccccc5)CC4)c13)CN(Cc1ccc(OC)cc1)CC2`, “inactive”. In the case of `Cc1n[nH]c(=O)nc1N/N=C/c1cccs1` it was “inactive”; in that of `Cc1c(Cl)cccc1NC(=O)c1noc2c1CCCC2`, “inactive”. In the case of `COc1cccc(/C=N/NC(=O)c2[nH]nc3c2CCc2ccccc2-3)c1O` it was 8.91 µM (active).

Turning to `CCc1nnc(NC(=O)c2sc3nc(C)cc(COC)c3c2N)s1`, the Potency result was “inactive”. In the case of `CCN(Cc1ccccc1)S(=O)(=O)c1ccc2c(c1)CCCN2C(C)=O` it was “inactive”; in that of `CC(=O)c1ccc(N2CCN(C3C(=O)c4ccccc4N3C(C)=O)CC2)cc1` (stereo not drawn), “inactive”; in that of `O=C1c2cccc3cccc(c23)C(=O)N1CCCCCc1n[nH]c(=S)o1`, “inactive”. Then `COc1cccc(N2CCN(C(=O)CCCCCn3c(=O)[nH]c4ccccc4c3=O)CC2)c1`, with “inactive”. With `CCn1cc(C(=O)NCCc2ccccc2)c(=O)c2cc(S(=O)(=O)N3CCCCCC3)ccc21`, the Potency result is “inactive”.

Regarding `O=c1oc(-c2ccco2)nc2sc3c(c12)CCCCC3`, the Potency entry is “inactive”.

Take `O=C(COC(=O)[C@H](Cc1ccccc1)NC(=O)c1cccs1)Nc1cc(F)ccc1F`: the Potency was 79.4 µM (active). Then `CCc1ccc(NC(=O)c2sc3nc4c(cc3c2N)CN(CC)CC4)cc1`, with “inactive”; and `CCCc1nc2sc3c(c2c(=O)n1NC(=O)CCCl)CCCC3`, with “inactive”; and `Fc1ccc(Nc2nc(SCc3ccccc3Cl)nc3ccccc23)cc1`, with “inactive”. As to `COc1ccc(CNC(=O)C(Cc2ccccc2)n2cccc2)cc1` (stereo not drawn), the Potency entry was “inactive”. For `Cn1ccc2cc(S(=O)(=O)N3CCCC(C(=O)NCc4ccccc4F)C3)ccc21` (stereo not drawn), the Potency result is “inactive”. Then `CCn1cc2nc(SCc3ccccc3Cl)n(CCc3ccccc3)c(=O)c2n1`, with “inactive”; and `O=C(Cn1cc(SCc2ccccc2)c2ccccc21)N1CCCCC1`, with “inactive”. In the case of `CCc1nnc(NC(=O)C2CCCN2S(=O)(=O)c2ccccc2)s1` (stereo not drawn) it was “inactive”.

Regarding `CCSc1nnc(NC(=O)c2ccc(C)cc2)s1`, the Potency entry was “inactive”. As for `CCOC(=O)c1ccc(NC(=O)c2csc3c2CCCCC3)cc1`, the Potency result was “inactive”.

Regarding `COCCCNC(=S)N1CCCC(c2nc3cc(C)c(C)cc3[nH]2)C1` (stereo not drawn), the Potency was 39.8 µM (active).

On to `CCOc1ccccc1NC(=O)CN1CCCN(Cc2cccc(Cl)c2)S1(=O)=O`, for which the Potency entry was “inactive”.

With `CCCN1C(=O)C(O)(CC(=O)c2ccc(CC)cc2)c2cc(Br)ccc21` (stereo not drawn), the Potency result was “inactive”.

In the case of `Cc1cccc(C(C)C)c1NC(=O)C(NS(=O)(=O)c1cccc2nsnc12)c1ccccc1` (stereo not drawn), the Potency result was “inactive”. Then `CCOc1ccc(-n2c(O)c(/C=N/c3ccnn3Cc3ccncc3)c3ccccc3c2=O)cc1`, with “inactive”; and `CCOC(=O)c1ccc(N2C(=O)c3n[nH]c(-c4ccco4)c3C2c2ccc(O)cc2)cc1` (stereo not drawn), with “inactive”; and `CCN1/C(=C\c2ccc3ccccc3[n+]2CC)Sc2cc(C)ccc21`, with 25.1 µM (active). In the case of `NC(=O)c1c(NC(=O)CSc2nc(N)cc(=O)[nH]2)sc2c1CCCC2` it was “inactive”. In the case of `CN(Cc1ccccc1)S(=O)(=O)c1ccc(F)c(C(=O)Nc2cccc(Cl)c2Cl)c1` it was “inactive”; in that of `Oc1c(Cl)cc(Cl)c(Cl)c1Cc1c(O)c(Cl)cc(Cl)c1Cl`, 28.2 µM (active); in that of `COc1cc(NC(=O)CN2CCN(S(=O)(=O)c3ccc(Br)cc3)CC2)cc(OC)c1`, “inactive”.

As for `COc1cccc(NC(=O)C(=O)NCC(c2ccc3c(c2)OCO3)N2CCN(C)CC2)c1` (stereo not drawn), the Potency entry was “inactive”. Turning to `COc1ccc(Cl)cc1NC(=O)CCS(=O)(=O)c1ccc(Br)cc1`, the Potency was 3.16 µM (active). In the case of `CCc1ccccc1N1CC(c2nc3ccccc3n2CCCCOc2ccccc2)CC1=O` (stereo not drawn), the Potency result was “inactive”.

As to `Cc1cc(Cl)ccc1OCC(=O)N(Cc1ccc(N(C)C)cc1)C1CCS(=O)(=O)C1` (stereo not drawn), the Potency entry was “inactive”. In the case of `O=C(Nc1ccc2nc(SCC(=O)N3CCCc4ccccc43)sc2c1)c1ccc(Cl)cc1` it was “inactive”. On to `Cc1cccc(C(=O)N2c3nc(-c4ccco4)nn3C3(CCCCC3)[C@@H]3CCCC[C@@H]32)c1`, for which the Potency result is “inactive”.

With `CCCCOC(=O)CSc1ncnc2sc3c(c12)CCC(C)C3` (stereo not drawn), the Potency entry is “inactive”. `CCOc1ccccc1NC(=O)Cc1cccs1`: the Potency is 10 µM (active). With `Cc1c(C)c2ccc(OCC(=O)N3CCC(C(=O)O)CC3)c(C)c2oc1=O`, the Potency result is “inactive”. Then `CCOC(=O)C(Cc1ccccc1)NC(=O)CCC(=O)c1ccc(OC)cc1` (stereo not drawn), with “inactive”; and `COC(=O)c1ccc(COc2ccc(/C=C/C(=O)c3ccc(OC)c(CSCC(=O)O)c3)cc2OC)cc1`, with 31.6 µM (active); and `COc1ccc(C(=O)NCC(c2ccc(N(C)C)cc2)N2CCc3ccccc32)c(OC)c1` (stereo not drawn), with “inactive”. Then `Cc1ccc(-c2csc(NC(=O)Cn3[nH]c(=O)c4ccccc4c3=O)n2)cc1`, with “inactive”. Then `CCc1c(C)nc2cc(-c3cccs3)[nH]n2c1=O`, with “inactive”; and `Clc1ccccc1CSc1nncn2c1cc1occc12`, with “inactive”; and `CC1=CCC2C(=O)N(c3cccc(C(=O)NC(C)c4ccccc4)c3)C(=O)C2C1` (stereo not drawn), with 39.8 µM (active).

On to `COc1ccc2[nH]c(C(=O)Nc3ccccc3Cl)cc2c1`, for which the Potency entry was “inactive”. In the case of `CC1Cc2cc(S(=O)(=O)CCC(=O)NCc3ccc(Cl)cc3)ccc2N1C(=O)C1CC1` (stereo not drawn) it was “inactive”. In the case of `CCn1cc(C(=O)NCc2ccc(C)cc2)c(=O)c2cc(S(=O)(=O)N3CCc4ccccc4C3)ccc21` it was “inactive”; in that of `Cc1cccc(CCNC(=O)c2ccc3c(c2)nc2n3CCC(C)C2)c1` (stereo not drawn), “inactive”. As to `O=C(COC(=O)c1cnc(Cl)c(Cl)c1)NCc1ccco1`, the Potency was 25.1 µM (active). Then `CCC(C)Nc1oc(-c2ccc(COc3ccc(Cl)cc3)o2)nc1C#N` (stereo not drawn), with “inactive”. Consider `CCOC(=O)c1c(C)[nH]c(CCC(=O)NCCCN2CCN(c3cccc(Cl)c3)CC2)c1C`, for which the Potency result is “inactive”. With `CCOc1ccc(NC(=O)c2cc(S(=O)(=O)N3CCCC3)c[nH]2)cc1`, the Potency result is “inactive”. Consider `CCOc1ccc(S(=O)(=O)Nc2ccc3oc4c(c3c2)CC(C)CC4)cc1` (stereo not drawn), for which the Potency result is “inactive”. In the case of `O=C(NCCCCCCNC(=O)NCc1ccco1)NCc1ccco1` it was “inactive”. In the case of `Cc1ccccc1Nc1nnc(SCC(=O)c2cc3ccccc3o2)s1`, the Potency result is “inactive”. As for `CCOC(=O)c1cc(Sc2ccccc2N)cc(C(=O)OCC)n1`, the Potency is 25.1 µM (active).

As for `CCc1cccc(NC(=O)CN(C)S(=O)(=O)c2ccc3[nH]c4c(c3c2)CCCC4)c1`, the Potency result was “inactive”. Then `O=C(Cc1ccc([N+](=O)[O-])cc1)N/N=C/c1ccco1`, with “inactive”. In the case of `COc1cccc(/C=N/Nc2ccc(Cl)nn2)c1`, the Potency result is “inactive”.

`O=C(CC1CCCCC1)NCc1ccco1`: the Potency entry is “inactive”. In the case of `O=C1NN(c2ccccc2)C(=O)/C1=C/c1ccc(-c2cccc(C(=O)O)c2)o1` it was 35.5 µM (active).

Turning to `Cc1ccc(-c2nc3ccccn3c2Nc2c(C)cccc2C)o1`, the Potency result is “inactive”.

For `O=S(=O)(c1ccc2nc(NCc3ccccc3Cl)ccc2c1)N1CCCCC1`, the Potency result is “inactive”. Then `Cc1cccc2nc(-c3ccc(Cl)s3)c(Nc3ccc4c(c3)OCCO4)n12`, with “inactive”; and `O=c1[nH]c(SCc2cccc(F)c2)nc2ccccc12`, with “inactive”; and `Oc1c(C(c2ccccc2Cl)N2CCOCC2)sc2nc(-c3ccco3)nn12` (stereo not drawn), with “inactive”. In the case of `CS(=O)(=O)N(CC(=O)NCc1ccco1)c1ccc2c(c1)OCO2` it was 50.1 µM (active); in that of `COc1cc(CNC(=O)c2cc3n(n2)CCCN(Cc2cccc(F)c2)C3=O)cc(OC)c1OC`, “inactive”; in that of `CCOC(=O)C1=C(CC)Nc2ccccc2N=C1N`, “inactive”. In the case of `Cc1ccc2nc(-c3ccccn3)cc(C(=O)Nc3ccc4c(c3)OCO4)c2c1`, the Potency result was “inactive”. In the case of `COC(=O)c1ccccc1NC(=O)C1CCN(C(=O)N2CCOc3ccccc32)CC1` it was 89.1 µM (active); in that of `COc1ccc(OC(C)C(=O)NCCc2nc3ccccc3[nH]2)cc1` (stereo not drawn), “inactive”. For the compound `COc1ccc(C(=O)NNC(=S)NC(=O)c2ccccc2)cc1`, the Potency entry was “inactive”.

Regarding `O=C(CCCN1C(=O)/C(=C\c2ccco2)SC1=S)Nc1cccc2ccccc12`, the Potency is 10 µM (active).

On to `Fc1ccc(C(Nc2ccc(Cl)c(C(F)(F)F)c2)c2nnc(-c3ccccc3)o2)cc1` (stereo not drawn), for which the Potency result is “inactive”.

As for `CCc1ccccc1N(C)C(=O)C1CCCN(c2ncnc3onc(-c4ccc(F)cc4)c23)C1` (stereo not drawn), the Potency result was “inactive”. As for `CCc1ccc2nc3sc(C(=O)Nc4nnc(CC)s4)c(N)c3cc2c1`, the Potency is 25.1 µM (active). On to `Cc1ccc(-c2cc(C(=O)N/N=C/C=C/c3ccccc3)n[nH]2)o1`, for which the Potency is 17.8 µM (active).

As for `COc1ccc(NC(=O)CSc2nc(N)c(-c3ccccc3)c(=O)[nH]2)cc1`, the Potency entry is “inactive”. In the case of `CC(C)(C)OC(=O)N1CCC(c2c(C(=O)Nc3ccc4c(c3)OCO4)cnn2-c2ccccc2)CC1` it was “inactive”; in that of `NC(=O)c1ccc(NC(=O)COC(=O)c2ccc([N+](=O)[O-])cc2)cc1`, “inactive”; in that of `CCOC(=O)Cc1csc(NC(=O)COc2ccc3c(C)cc(=O)oc3c2)n1`, 44.7 µM (active). Then `CCOc1cc(CNC(=O)c2sc3ncnc(N(C)C4CCCCC4)c3c2C)ccc1OC`, with “inactive”; and `COc1cccc(C(=O)NC2=NC(c3ccc(N(C)C)cc3)CC(=O)N2)c1` (stereo not drawn), with “inactive”; and `N#Cc1ccsc1NC(=O)CN1CCN(S(=O)(=O)c2cc(Cl)ccc2Cl)CC1`, with “inactive”. With `COc1ccc(OCC(=O)NNC(=O)c2ccc(-c3ccccc3)cc2)cc1`, the Potency was 44.7 µM (active).

With `COc1ccc(C)cc1Nc1nc2ccccc2c2nnc(C)n12`, the Potency result is “inactive”.

For the compound `Cc1nnc(NC(=O)/C=C/c2ccco2)s1`, the Potency is 31.6 µM (active).
